# “And” between values parts separate entries of the source, which are not always exact repeats. Equal values may be shown once. Records with an inconclusive call do not appear. The source made the active and inactive calls. Unless noted, no stated cut-off is given here; in the data, active means inhibition above about 80%; inactive means the rest.
# Tests used:
# [1] = JHH-DIPG-1 glioma cell viability, MIPE5.0 library, CellTiter-Glo luminescence, qHTS (AID 1347067; cut-off not given, nearly all actives have AC50 up to about 26 µM;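 further: cells exposed to compound for 48 hours before readout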); settings: JHH-DIPG-1 glioma viability, CellTiter-Glo ATP luminescence
# [2] = growth inhibition of DIPG cells – cell-based, MIPE5.0 library, qHTS (AID 1347068; cut-off not given, nearly all actives have IC50 up to about 30 µM); settings: SU-DIPG-XXV viability
# [3] = viability loss with induced miR-34 in A549 – imaging, A549 dox-inducible miR-34, nuclei and caspase counts, primary screen (AID 1347080;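 active means compounds whose cell count with miR-34 switched on is under 0.7 times the count with it off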); settings: A549 miR-34 inducible, Hoechst nuclei count, 48 h
# [4] = MELAS cybrid and Rieske KO viability enhancers – cell-based, MELAS cybrids, Rieske KO mouse fibroblasts, CellTiter-Glo, primary screen (AID 1508586;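 active means mean z-score across replicates of 1.96 or higher in either the MELAS or the Rieske mutant cell line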;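 further: z relative to plate mean and SD of compound and empty wells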); settings: low glucose
# [5] = growth inhibition, single agent or in combination, cell-based, chromothripsis tumors, cisplatin or BGB combos (AID 1671449); settings: LFS_MB_P medulloblastoma cells;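 further: cells exposed for 96 hours; 0% = vehicle DMSO and 100% = killing by high DMSO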
# [6] = growth inhibition, single agent and combos, cell-based, chromothripsis tumors, cisplatin or BGB combos (AID 1671450); settings: HDN33 neuroblastoma cells, stronger effect = higher value;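 further: cells exposed to compound for four days; 0% = vehicle DMSO and 100% = cell killing by high DMSO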
# [7] = growth inhibition, single agents and combos, ICB984, cell-based, cisplatin or BGB combos, synergistic combos for chromothripsis tumors (AID 1671451; call rule not given here;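 further: cells exposed for 96 hours before readout; 0% = vehicle DMSO and 100% = killing by high DMSO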); settings: ICB984 medulloblastoma cells, drug combinations, stronger effect = higher value
# [8] = growth inhibition, single agents and combos, LFS_MB_1R, cell-based, cisplatin or BGB combos, synergistic combos for chromothripsis tumors (AID 1671452); settings: LFS_MB_1R medulloblastoma cells, stronger effect = higher value;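 further: cells exposed for 96 hours before readout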
# [9] = growth inhibition, single agents and combos, HTB85, cell-based, BGB or cisplatin IC20 combos, synergistic combos for chromothripsis tumors (AID 1671453); settings: HTB85 osteosarcoma cells, drug combinations, stronger effect = higher value;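 further: cells exposed for 96 hours before readout; 0% = vehicle DMSO and 100% = high DMSO killing control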
# [10] = growth inhibition, single agents and combos, CRL2098, cell-based, BGB or cisplatin IC20 combos, synergistic combos for chromothripsis tumors (AID 1671454); settings: CRL2098 osteosarcoma cells, drug combinations, stronger effect = higher value;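 further: cells exposed for 96 h before readout; 0% = vehicle DMSO and 100% = killing by high DMSO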
# [11] = growth inhibition, single agents and combos, HD-MB03, cell-based, BGB or cisplatin IC20 combos, synergistic combos for chromothripsis tumors (AID 1671455; in the data active means inhibition above about 83%;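 further: 0% = vehicle DMSO and 100% = high DMSO as cytotoxic control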); settings: HD-MB03 medulloblastoma cells, stronger effect = higher value
# [12] = growth inhibition, single agents and combos, UWB1.289, cell-based, BGB or cisplatin combos, synergistic combos for chromothripsis tumors (AID 1671456); settings: UWB1.289 ovarian carcinoma cells, stronger effect = higher value;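 further: cells exposed to compound for four days; 0% = vehicle DMSO and 100% = killing by high DMSO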
# [13] = growth inhibition, single agents and combos, LFS_MB_2R, cell-based, cisplatin combos, synergistic combos for chromothripsis tumors (AID 1671457); settings: LFS_MB_2R medulloblastoma cells, stronger effect = higher value;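 further: cells exposed to compound for four days before readout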
# [14] = growth inhibition, MDA-MB-436, cell-based, BGB or cisplatin combos, synergistic combos for chromothripsis tumors (AID 1671458; call rule not given here;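 further: cells exposed for 96 hours; 0% = vehicle DMSO and 100% = killing by high DMSO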); settings: MDA-MB-436 breast carcinoma growth inhibition, drug combinations, stronger effect = higher value
# [15] = UWB1.289_BRCA1 ovarian cancer growth, cell-based, BGB or cisplatin combinations (AID 1671459); settings: UWB1.289 BRCA1 ovarian carcinoma, drug combinations, stronger effect = higher value
# [16] = drug combination toxicity in non-malignant astrocytes – cell-based, BGB or cisplatin IC20 combos, cytotoxicity control for chromothriptic childhood tumor combination screen (AID 1671460); settings: Human astrocytes, viability inhibition, drug combinations, at 0.5 µM, stronger effect = higher value;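 further: cells exposed to compounds for 96 hours before viability readout; 0% = vehicle and 100% = killing control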
# [17] = BT084 cell growth, single and combined drugs, ICGC_MB145, cisplatin and BGB IC40 combos (AID 1671461); settings: BT084 medulloblastoma cells, drug combinations, stronger effect = higher value;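 further: cells exposed to drugs for 96 hours; 0% = vehicle DMSO and 100% = high DMSO full killing control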
# [18] = RCMB18 cell growth, single agent and combined, cisplatin and BGB IC40 combos (AID 1671462); settings: RCMB18 medulloblastoma cells, stronger effect = higher value;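 further: cells exposed to compound for four days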
# [19] = CRL1545 cell growth, single agent and combined, cisplatin and BGB IC20 combos (AID 1671464); settings: CRL1545 osteosarcoma cells, stronger effect = higher value;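 further: cells exposed to compound for 96 hours before readout; 0% = vehicle DMSO and 100% = high DMSO killing control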
# [20] = viability loss in pontine glioma line – cell-based, SU-DIPG-XXV, MIPE5.0, CellTiter-Glo, qHTS, dose response (AID 1347065; cut-off not given, nearly all actives have AC50 up to about 26 µM;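 further: cells exposed to compound for 48 hours before ATP readout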); settings: CellTiter-Glo ATP luminescence
# [21] = growth inhibition of DIPG cells – cell-based, MIPE4.0 library, CellTiter-Glo luminescence, qHTS (AID 1347066; cut-off not given, nearly all actives have AC50 up to about 30 µM;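 further: cells exposed to compound for 48 hours before readout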); settings: SU-DIPG-VI viability, CellTiter-Glo ATP luminescence
# [22] = stronger effect = lower value, cell number ratio, induced over uninduced
# [23] = measured here: relative caspase fold change +Dox/-Dox
# [24] = measured here: total cells with miR-34 induction, stronger effect = lower value
# [25] = measured here: total cells without miR-34 induction
# [26] = MELAS cybrid survival, CellTiter-Glo 48 h, stronger effect = higher value
# [27] = Rieske KO mouse fibroblast survival, CellTiter-Glo 72 h
# [28] = measured here: combination with BGB IC40, at 0.05 µM
# [29] = measured here: with BGB IC20 combination, at 0.5 µM
# [30] = measured here: with cisplatin IC20 combination, at 0.5 µM
# [31] = measured here: combination with cisplatin, at 0.5 µM
# [32] = measured here: combination with cisplatin, at 5 µM
compound,measurement,setting,value
Nc1nc(F)nc2c1ncn2C1OC(COP(=O)(O)O)C(O)C1O (centres undefined),outcome,[1],inactive
same,outcome,[2],inactive
same,fold change,[3]; [22],0.831 (inactive)
same,fold change,[3]; [23],1.44
same,cell count,[3]; [24],1120
same,cell count,[3]; [25],1350
same,z-score,[4]; [26],1.34 (inactive)
same,z-score,[4]; [27],0.326
same,inhibition,"[5]; at 0.5 µM, stronger effect = higher value",-6.1% (inactive) and -16% (inactive)
same,inhibition,"[5]; measured here: combination with BGB IC20, at 0.005 µM",-22.8% and 0.183%
same,inhibition,"[5]; measured here: combination with BGB IC40, at 0.005 µM",-34.6% and 88.8%
same,inhibition,[5]; [28],-38.1% and -2.46%
same,inhibition,"[5]; measured here: combination with cisplatin, at 0.5 µM, stronger effect = higher value",-18.5% and -25%
same,inhibition,"[5]; measured here: combination with cisplatin, at 5 µM, stronger effect = higher value",-36% and -9.03%
same,inhibition,"[6]; BGB combo, at 5 µM",8.47% and 22.7%
same,inhibition,[6]; at 0.5 µM,-18.9% (inactive) and 5.11% (inactive)
same,inhibition,"[6]; cisplatin combo, at 5 µM",34% and 24.2%
same,inhibition,[6]; [29],-23% and -1.08%
same,inhibition,[6]; [30],-13.9% and 12.9%
same,inhibition,"[6]; single agent, at 5 µM",32.2% and 15.4%
same,inhibition,"[7]; BGB IC20 combo, at 0.005 µM",-19.2% and -1.57%
same,inhibition,"[7]; BGB IC40 combo, at 0.005 µM",-13.6% and -18.3%
same,inhibition,"[7]; BGB IC40 combo, at 0.05 µM",-31.2% and -1.01%
same,inhibition,[7]; at 0.5 µM,-29.2% (inactive) and -28.4% (inactive)
same,inhibition,"[7]; cisplatin combo, at 0.05 µM",-35.9% and -6.12%
same,inhibition,"[7]; cisplatin combo, at 0.5 µM",-20.9% and -39.7%
same,inhibition,"[7]; cisplatin combo, at 5 µM",-37.1% and 11.4%
same,inhibition,"[7]; measured here: 5 uM single agent, at 5 µM",0.546% and -0.896%
same,inhibition,[8]; at 0.5 µM,-6.95% (inactive) and -19.6% (inactive)
same,inhibition,[8]; [28],-26.6% and -4.09%
same,inhibition,[8]; [31],-0.649% and -47.1%
same,inhibition,[8]; [32],-27.4% and 0.798%
same,inhibition,[9]; at 0.5 µM,-3.37% (inactive) and -4.43% (inactive)
same,inhibition,"[9]; measured here: with BGB IC20, at 0.5 µM",-4.86% and 13.2%
same,inhibition,"[9]; measured here: with BGB IC20, at 5 µM",45.3% and 42.7%
same,inhibition,"[9]; measured here: with cisplatin IC20, at 0.5 µM",-6.04% and -18.8%
same,inhibition,"[9]; measured here: with cisplatin IC20, at 5 µM",12.2% and 45.7%
same,inhibition,"[9]; single agent, at 5 µM",36% and 50.6%
same,inhibition,[10]; at 0.5 µM,89.7% (active) and 91.2% (active)
same,inhibition,"[10]; measured here: combination with BGB at IC20, at 0.5 µM",89.6% and 91.3%
same,inhibition,"[10]; measured here: combination with cisplatin at IC20, at 0.5 µM",88.8% and 92.6%
same,inhibition,[11]; at 0.5 µM,-9.66% (inactive) and -9.92% (inactive)
same,inhibition,"[11]; measured here: combo with BGB at IC20, at 0.5 µM",-18.1% and -5.96%
same,inhibition,"[11]; measured here: combo with cisplatin at IC20, at 0.5 µM",-7.22% and -17%
same,inhibition,[12]; at 0.5 µM,0.55% (inactive) and 0.43% (inactive)
same,inhibition,"[12]; measured here: inhibition with BGB combination, at 0.05 µM",-14.7% and -18.8%
same,inhibition,"[12]; measured here: inhibition with cisplatin combination, at 0.05 µM",7.04% and -2.8%
same,inhibition,[13]; at 0.5 µM,-15.7% (inactive) and -21.8% (inactive)
same,inhibition,[13]; [31],-20.2% and -35.8%
same,inhibition,[13]; [32],-11.6% and -19.4%
same,inhibition,[14]; at 0.5 µM,-9.15% (inactive) and -15.9% (inactive)
same,inhibition,"[14]; measured here: BGB combination, at 0.5 µM",-8.11% and -21.9%
same,inhibition,"[14]; measured here: BGB combination, at 5 µM",-2.69% and -3.01%
same,inhibition,"[14]; measured here: cisplatin combination, at 0.5 µM",-21.1% and -19.1%
same,inhibition,"[14]; measured here: cisplatin combination, at 5 µM",-5.75% and -5.25%
same,inhibition,"[15]; BGB combination, concentration series, at 5 µM",11.6% and 15.8%
same,inhibition,[15]; at 0.5 µM,-0.02% (inactive) and -0.87% (inactive)
same,inhibition,"[15]; cisplatin combination, concentration series, at 5 µM",11.9% and 23.4%
same,inhibition,[16],1.35% (inactive) and 3.3% (inactive)
same,inhibition,[16]; measured here: combo with BGB IC20,-1.03% and 7.99%
same,inhibition,[16]; measured here: combo with cisplatin IC20,-5.99% and 1.9%
same,inhibition,[17]; at 0.5 µM,-11.5% (inactive) and -3.83% (inactive)
same,inhibition,"[17]; cisplatin combination, at 0.5 µM",-36% and -5.18%
same,inhibition,"[17]; cisplatin combination, at 5 µM",4.67% and -96.3%
same,inhibition,"[17]; measured here: BGB IC40 combination 0.05 uM, at 0.05 µM",-40.8% and -7.89%
same,inhibition,"[17]; single agent, at 5 µM",-1.22% and 8.96%
same,inhibition,[18]; at 0.5 µM,-12.8% (inactive) and -10.2% (inactive)
same,inhibition,"[18]; cisplatin combo, at 5 µM",18.6% and -15.8%
same,inhibition,"[18]; measured here: BGB IC40 combination, at 0.05 µM",-56.2% and -25.6%
same,inhibition,[18]; [31],24.5% and -1.4%
same,inhibition,"[18]; single agent, at 5 µM",-15.5% and 3.22%
same,inhibition,[19]; at 0.5 µM,-20.4% (inactive) and 8.11% (inactive)
same,inhibition,[19]; [29],-8.22% and 10.3%
same,inhibition,[19]; [30],-28.6% and 5.54%
same,inhibition,"[19]; single agent, at 0.05 µM",18.9% and -12.8%
same,inhibition,"[19]; single agent, at 5 µM",-12.4% and -14.9%
Cc1cccc(CC(=O)N2CCc3c2ccc(-c2cn(C)c4ncnc(N)c24)c3F)n1,AC50,[20],10.5 µM (active)
same,fold change,[3]; [22],1.38 (inactive)
same,fold change,[3]; [23],0.997
same,cell count,[3]; [24],7830
same,cell count,[3]; [25],5660
same,z-score,[4]; [26],-0.412 (inactive)
same,z-score,[4]; [27],-0.298
NC(=O)c1nnn(Cc2cc(Cl)c(C(=O)c3ccc(Cl)cc3)c(Cl)c2)c1N,AC50,[21],18.7 µM (active)
